Experiments:
[1] = target: T1, Aspartate--tRNA(Asp/Asn) ligase (Mycobacterium tuberculosis (strain ATCC 25618 / H37Rv)) (UniProt P9WFW3); test: Assay for Asp RNA synthetase-1 from Mycobacterium tuberculosis; format: functional; set-up: scale not given: direction of the effect not stated beside the values; settings: 30 µM; further: in the data most compounds retested in dose-response had high values
T1 sequence (whole entry): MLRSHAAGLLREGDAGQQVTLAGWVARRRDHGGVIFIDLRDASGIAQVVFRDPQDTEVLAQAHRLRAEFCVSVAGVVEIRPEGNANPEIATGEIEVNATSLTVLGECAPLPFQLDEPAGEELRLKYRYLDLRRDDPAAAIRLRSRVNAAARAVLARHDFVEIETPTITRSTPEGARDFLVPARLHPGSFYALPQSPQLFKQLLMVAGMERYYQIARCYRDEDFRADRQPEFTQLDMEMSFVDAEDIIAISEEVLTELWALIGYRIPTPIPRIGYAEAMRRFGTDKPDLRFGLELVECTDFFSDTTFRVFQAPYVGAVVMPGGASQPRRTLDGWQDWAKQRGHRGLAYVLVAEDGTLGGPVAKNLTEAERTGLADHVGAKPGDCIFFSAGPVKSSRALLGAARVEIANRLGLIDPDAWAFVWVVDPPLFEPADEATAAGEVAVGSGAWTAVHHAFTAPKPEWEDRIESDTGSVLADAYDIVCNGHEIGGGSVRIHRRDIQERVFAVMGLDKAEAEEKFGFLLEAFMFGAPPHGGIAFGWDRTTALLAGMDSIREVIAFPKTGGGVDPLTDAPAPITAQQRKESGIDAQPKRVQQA

[2] = target: Shiga toxin 2 (Escherichia coli O157:H7) (UniProt P09385+P09386); test: E. coli 0.157:H7 Shiga Toxin SOP - stx2 screening assay; format: functional; set-up: scale not given: direction of the effect not stated beside the values; settings: 30 µM

Structure (SMILES) | Percent Effect [1] [%] | Percent Effect [2] [%]
Cn1cc2c(n1)C(COCC1CC1)CN(Cc1ccccn1)C2 (configuration not stated) | -2.25 | 9.17
CN(CCOc1cccc(CN)c1)C1CCOCC1 | -0.881 | -50.4
c1ccc(-c2ccc3nc(C4CCN(CC5CC5)CC4)nn3c2)cc1 | 1.41 | -51.6
CCc1n[nH]c(C2CN(C(=O)c3cnns3)CCO2)n1 (configuration not stated) | -0.228 | 10.8
CCOc1ncccc1C(=O)N1CCCC(c2nccn2CCOC)C1 (configuration not stated) | -4.25 | -0.308
COC(=O)c1cc(OCC2CCC2)cc(C(=O)N[C@@H]2CNCC[C@H]2O)c1 | 6.47 | -42.6
CN(Cc1ccc(Cl)s1)C(=O)c1cccc(OCC(N)=O)c1 | -2.2 | 0.368
CCn1cnnc1C1CCN(C(=O)c2cccc3c2ccn3C)CC1 | -3.52 | -25.8
Cc1ccn(-c2ccccc2NCc2ccccn2)n1 | 0.661 | 4.81
CN(Cc1ccco1)C[C@H]1OC[C@@H]2CCN(Cc3cccnc3)C[C@@H]21 | 3.55 | -24.2
O=C(c1cc(Cl)c2c(c1)OCO2)N1CCN(c2ccccn2)CC1 | -0.949 | 18.3
COc1ccc(C2=C(C)C(N3CCc4ccccc4C3)=NS2(=O)=O)cc1 | 2.67 | -90
O=C1CCSCC(C(=O)N2CCOCC2)N1 (configuration not stated) | 1.64 | 3.97
CC(C)(C)c1cnc(CN2CCCC2Cn2cccn2)o1 (configuration not stated) | -3.34 | 0.322
Cc1nc(CC(=O)N2CCC[C@H]2c2nc(C(C)C)no2)cs1 | -2.23 | 4.58
CCc1nc(CN2CCCN(Cc3cnn(C)c3)CC2)no1 | -10.6 | -4.68
Cc1ccc([C@@H]2CN(C(=O)c3cccnn3)C[C@H]2NC(=O)C2CC2)cc1 | -3.85 | 29.5
c1csc(CN2CCOCC3(CCN(C4CCOCC4)C3)C2)n1 (configuration not stated) | 9.2 | -7.95
O=C(NCc1ccccc1)[C@H]1C[C@@H]2CN(S(=O)(=O)C3CC3)C[C@H]1O2 | 6.82 | 2.32
O=C(C1CC1)N1CCN(Cc2coc(-c3ccc(Cl)cc3)n2)CC1 | -1.18 | 7.92
Cc1ccc(SCC2CNc3nc4ccccc4c(=O)n32)c(C)c1 (configuration not stated) | 0.0228 | 9.77
Cc1cc2n(n1)CC(CNCc1ccnc(-n3ccnc3C)c1)CN2 (configuration not stated) | -2.39 | -3.5
CCn1nnc2c1C(COC)CN(Cc1ccsc1)C2 (configuration not stated) | -1.23 | -3.86

Structure (SMILES) | Percent Effect [1] [%] | Percent Effect [2] [%]
CCn1nc2c(cc1=O)CN(Cc1nc(N)c3ccccc3n1)CC2 | 1.61 | 15.6
O=C(N1CCCC1)N1CCC2(CCCN(CCOc3ccccc3)C2)C1 (configuration not stated) | -0.364 | -4.82
Cc1nc(CN2CCN(C(=O)c3sccc3C3CC3)CC2)cs1 | -4.27 | 13.6
O=C(CN1CCc2ccccc21)Nc1ccc(OC(F)F)cc1 | 0.418 | -7.39
COc1cccc(C(=O)N2CCCCC2CNC(N)=O)c1 (configuration not stated) | 3.2 | 26.9
Cc1noc2ncc(C(=O)N3CCCC3c3cnn(C)c3)cc12 (configuration not stated) | 3.4 | -3.42
Cc1nc(CN2CCOC(CNc3cccnn3)C2)cs1 (configuration not stated) | -1.08 | -2.07
Cc1cc(C[S+]([O-])CC(=O)NCC(C)C)no1 (configuration not stated) | -2.03 | 4.91
Cc1ccc(C#N)cc1NC(=O)NC1CCCN(c2ncccn2)C1 (configuration not stated) | 1.97 | -2.85
Cc1cc(C)n(CC2CCCN2CC(=O)N(C)Cc2cnn(C)c2)n1 (configuration not stated) | -0.211 | 21.8
CCC(C)[C@H](NC(=O)c1cc(Br)ccc1-n1cnnn1)C(=O)OC (some centres not stated) | -2 | -22.1
Cc1ccc(C(=O)N2CCC(Oc3ccc(F)cc3F)CC2)c(=O)[nH]1 | -4.97 | 30.4
CCCNCc1cc2c(C)cc(C)cc2n2c(=O)n(C)nc12 | -5.73 | -11.4
Cc1cccc(N2CC[C@@H]3CN(C(=O)c4ccco4)CCO[C@@H]3C2)n1 | -0.221 | 1.6
Cc1cc(C[S+]([O-])CC(=O)NCc2cccs2)no1 (configuration not stated) | -0.395 | 9.34
Cn1ccnc1CN1CCCN(C(=O)c2ccc3c(c2)COC3)CC1 | 0.393 | 24.9
O=C(c1nn(-c2ccccc2F)cc1O)N1CCCC1 | 3.09 | 16
O=C(CC1CN(Cc2ccccc2)CCO1)Nc1ccccc1F (configuration not stated) | -4.94 | -0.0564
CN1CCCC[C@@H]2[C@H]1[C@@H](c1ccccc1)CCN2C(=O)c1ccccc1 | -4.21 | -4.17
CC(C)NS(=O)(=O)c1cc(C(=O)O)cc(-c2ccccc2CN(C)C)c1 | 1.25 | -13.2
O=C(CNCCn1cccn1)NCC1(c2ccccc2)CC1 | 1.09 | 13.4
COCCN(CCc1ccccc1)Cc1nc2c(cnn2C)c(=O)[nH]1 | 1.95 | 29.5
CCN(c1ccc(C(=O)NCCCN2CCOCC2)cc1)S(=O)(=O)CC | 4.46 | -48.2

— ChEMBL document CHEMBL3988442, “University of Dundee, Small-Polar-MMV Screening Library” (2021)
